IL1B secr inh – inflammasome signaling inhibition, IL-1 beta readout. THP-1 LPS/ATP IL-1B secretion, AlphaLISA, 16 h; active compounds read low. activity change, % at 57.5 µM. actives 4.7% (n = 360,000). AID 743279; in the data active = activity change below about -50%; inconclusive = mostly about -30% to -49%; also: % is scaled to controls: 0 for no effect and ±100 for the full control effect
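THP-1 cells pretreated 1 hr with compounds (up to 57.5 uM final), then stimulated with LPS (250 ng/mL final) plus ATP (1.25 mM final); secreted IL-1B measured by AlphaLISA after 16 hr, decreased signal indicating inhibition.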
ASM inhibitor – blocks human secretory acid sphingomyelinase; actives 0.006% (n = 340,000); placental ASM, HMU-PC fluorogenic substrate, 60 min; Potency, µM (titrated, usually from 57.5 µM), without a hit: at the top dose activity change, negative = inhibition, actives largely listed as inhibitors; also: potency is read from the fitted curve at half-maximal effect
Target sequence (P17405 47-631 limits assumed): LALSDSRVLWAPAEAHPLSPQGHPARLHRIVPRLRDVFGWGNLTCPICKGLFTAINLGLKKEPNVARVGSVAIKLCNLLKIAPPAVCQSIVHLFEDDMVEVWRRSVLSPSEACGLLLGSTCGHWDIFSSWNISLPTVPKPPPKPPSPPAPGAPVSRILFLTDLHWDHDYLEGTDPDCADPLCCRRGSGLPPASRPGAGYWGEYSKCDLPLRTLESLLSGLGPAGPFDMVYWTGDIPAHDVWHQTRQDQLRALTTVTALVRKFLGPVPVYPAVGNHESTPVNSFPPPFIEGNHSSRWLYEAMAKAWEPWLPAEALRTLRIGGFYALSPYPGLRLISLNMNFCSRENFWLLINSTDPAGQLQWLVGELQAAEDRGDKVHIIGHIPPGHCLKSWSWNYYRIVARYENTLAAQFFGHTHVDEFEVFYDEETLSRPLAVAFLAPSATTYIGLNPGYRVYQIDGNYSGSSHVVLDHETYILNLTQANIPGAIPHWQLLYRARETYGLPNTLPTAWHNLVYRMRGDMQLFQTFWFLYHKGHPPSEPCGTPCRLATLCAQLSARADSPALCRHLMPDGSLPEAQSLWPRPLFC
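HMU-PC0 cleavage (9 uM final) by human placental ASM, 60 min at 37 °C following 10 min compound exposure at RT; stopped at pH 10, fluorescence Ex 386/Em 447 nm.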
DT40 TDP1 no CPT – qHTS for Inhibitors of human tyrosyl-DNA phosphodiesterase 1 (TDP1): qHTS in cells in absence of CPT. actives 15% (n = 420,000). Potency, µM (doses to about 46.2 µM), for the others: at the top dose activity change, negative = growth inhibition, usual class: inhibitors. AID 686978, 2013. DT40 Tdp1-/- hTDP1 cells, no CPT, ATP luminescence, 48 h; also: potency is read from the fitted curve at half-maximal effect; % is scaled to controls: 0 for no effect and ±100 for the full control effect; nearly all actives have a fitted effect of over 55% in size
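A cellular qHTS used chicken DT40 cells lacking endogenous Tdp1 but carrying stably transfected human TDP1. Compounds were applied without camptothecin, and cell growth kinetics were judged by ATP-dependent luminescence after ≥48 hr.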
TGFb inhibitor – TGF-b pathway inhibition; actives 1.2% (n = 410,000); AID 588855; Potency, µM (highest dose often 46.1 µM), without a hit: top-dose activity, negative = inhibition, usual class: inhibitors; HepG2 CAGA-GFP TGF-b/SMAD3 reporter, GFP fluorescence, 18 h; TGF-beta stimulated, 500 pg/mL final; also: potency is read from the fitted curve at half-maximal effect; % is scaled to controls: 0 for no effect and ±100 for the full control effect; nearly all actives have a fitted effect of over 65% in size
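HEPG2 CAGA-GFP, 1000 cells/well; 2 h settle, 37 C; cpd via pin tool; TGF-b 500 pg/mL final; 18 h, 37 C; GFP imaging ex488/em500-530; %Activity normalised to -TGF-b and +DMSO controls; CRC fit, curve class.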
DT40 TDP1 CPT – growth inhibition of DT40 Tdp1-/-;hTDP1 cells with camptothecin (screen for TDP1 inhibitors); AID 686979; Potency, µM (top dose mostly 46.2 µM), for the others: at the highest dose activity change, negative = growth inhibition, usual class: inhibitors; actives 12% (n = 420,000); chicken DT40 Tdp1-/-;hTDP1 cells + 20 nM CPT, ATP luminescence, 48 h; also: potency is read from the fitted curve at half-maximal effect; % is scaled to controls: 0 for no effect and ±100 for the full control effect; nearly all actives have a fitted effect of over 55% in size
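Chicken DT40 Tdp1-/- cells stably complemented with human TDP1 were seeded at 400 cells/well in medium containing 20 nM camptothecin, exposed to pin-transferred compounds, and grown at 37 °C for at least 48 hr. Viability was read as ATP luminescence.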
HepG2 tox – counter-screen for TGF-b inhibitors: cytotoxicity in HepG2 cells. HepG2 CAGA-GFP viability, ATP luminescence, 18 h. Potency, µM (titrated, usually from 46.1 µM), for the others: top-dose activity change, negative = cytotoxicity, usual class: cytotoxic. actives 0.76% (n = 410,000). AID 588856; also: potency is read from the fitted curve at half-maximal effect
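CellTiter-Glo luminescence gave cytotoxicity after 18 hours at 37 degrees C. The cells were HepG2 CAGA-GFP in 1% FBS DMEM, stimulated with 500 pg/mL TGF-beta after compound addition. %Activity was normalised to no-cell wells (complete cell-killing) and DMSO (no toxicity), and curves were fitted and classified.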
* hit, by the source's call. Hits are enriched below; roughly 19% of the tested compounds scored in any of these assays. Unless noted, calls follow the shape of the dose curve; as a rule, active = well fitted curve in the direction sought with a large enough effect; inconclusive = small, poorly fitted or top-dose-only effect, or another doubt; inactive = no such curve, though single readings can be large; an effect the other way counts as inactive or inconclusive.

Screening CC(C)CN1CCCC2(CCN(C(=O)c3csnn3)CC2)C1 returned DT40 TDP1 no CPT 13.6% and DT40 TDP1 CPT -3.2%.
Screening O=C(NCc1ccc2c(c1)OCO2)Nc1cccc(Cl)c1 returned IL1B secr inh -19.0, ASM inhibitor -3.0%, DT40 TDP1 no CPT -1.5%, TGFb inhibitor inconclusive, DT40 TDP1 CPT -4.7% and HepG2 tox -35.9%.
Screening COc1ccc(N2c3ccccc3CN(Cc3ccccc3)[C@@H](C)[C@H]2Cc2c(C)cccc2C)cc1 returned IL1B secr inh 32.1, DT40 TDP1 no CPT 16.4µM* and DT40 TDP1 CPT 18.4µM*.
`O=c1c(-c2ccc(Cl)cc2)nc2cnc(N3CCNCC3)nc2n1CCc1ccccc1` gave DT40 TDP1 no CPT 18.4µM* and DT40 TDP1 CPT 11.6µM*.
COc1ccc(/C=C2\SC(=Nc3ccccc3Cl)NC2=O)c(OC)c1 was read as IL1B secr inh -52.3*, DT40 TDP1 no CPT 14.6µM*, TGFb inhibitor -11.5%, DT40 TDP1 CPT 25.9µM* and HepG2 tox -14.3%.
`Cc1cc(Cl)cc(C)c1OCCCCCn1ccnc1` gave IL1B secr inh -91.2*, ASM inhibitor 7.8%, DT40 TDP1 no CPT inconclusive, TGFb inhibitor inconclusive, DT40 TDP1 CPT 18.4µM* and HepG2 tox -46.3%.
For O=C(CCc1nc2ccccc2c(=O)[nH]1)Nc1nnc(SCc2ccccc2F)s1 the results were IL1B secr inh 27.1, ASM inhibitor -2.1%, DT40 TDP1 no CPT 16.4µM*, TGFb inhibitor -26.3%, DT40 TDP1 CPT 13µM* and HepG2 tox -2.4%.
CCOC(=O)C1=C(COC(=O)c2cccnc2SC)NC(=O)NC1C (stereo not given) was read as IL1B secr inh inconclusive, ASM inhibitor 0.9%, DT40 TDP1 no CPT -0.5%, TGFb inhibitor 0.2%, DT40 TDP1 CPT 3.5% and HepG2 tox -2.8%.
For COc1ccc(CNC(C)(C)C)cc1Cl the results were IL1B secr inh -8.4, ASM inhibitor 0.5%, DT40 TDP1 no CPT -6.1%, TGFb inhibitor -5.4%, DT40 TDP1 CPT 5.2% and HepG2 tox 5.8%.
Screening COc1cc(NC(=O)COC(=O)C2CC(O)CN2S(=O)(=O)c2ccc(Cl)cc2)c(C)cc1[N+](=O)[O-] (stereo not given) returned IL1B secr inh 21.6, ASM inhibitor -1.4%, DT40 TDP1 no CPT 4.0%, TGFb inhibitor 3.8%, DT40 TDP1 CPT 9.0% and HepG2 tox -8.7%.
`CC(OC(=O)c1ccco1)C(=O)Nc1nc(-c2ccccc2)cs1` (stereo not given) gave IL1B secr inh 19.9, ASM inhibitor -2.6%, DT40 TDP1 no CPT 16.4µM*, TGFb inhibitor 4.0%, DT40 TDP1 CPT inconclusive and HepG2 tox -6.6%.
For Cc1cc(C)c(CN2CCN(CCCn3cnc(C(=O)Nc4ccc(C)c(C)c4)n3)CC2)c(C)c1 the results were IL1B secr inh inconclusive, ASM inhibitor -11.8%, DT40 TDP1 no CPT 14.6µM*, TGFb inhibitor inconclusive, DT40 TDP1 CPT inconclusive and HepG2 tox 17.8µM*.
For COc1ccc(Cl)cc1NC(=O)Nc1ccccc1SC the results were IL1B secr inh 42.2, ASM inhibitor 4.4%, DT40 TDP1 no CPT inconclusive, TGFb inhibitor -18.1%, DT40 TDP1 CPT inconclusive and HepG2 tox -30.8%.
Screening O=C(c1ccc(-n2cccn2)cc1)N1CCc2ccccc2C1 returned IL1B secr inh -6.4, ASM inhibitor 0.3%, DT40 TDP1 no CPT inconclusive, TGFb inhibitor 0.0%, DT40 TDP1 CPT inconclusive and HepG2 tox 6.3%.
For Cn1c(C(=O)Nc2ccc3c(c2)OCCO3)cc2c(=O)n(C)c3ccccc3c21 the results were IL1B secr inh -68.6*, ASM inhibitor -13.7%, DT40 TDP1 no CPT 11.6µM*, TGFb inhibitor -5.2%, DT40 TDP1 CPT 13µM* and HepG2 tox -35.8%.
For c1ccc2c(NCC3CCCO3)nc(N3CCOCC3)nc2c1 (stereo not given) the results were IL1B secr inh 11.2, ASM inhibitor 147.0%, DT40 TDP1 no CPT 1.5%, TGFb inhibitor -0.6%, DT40 TDP1 CPT -4.1% and HepG2 tox 2.2%.
Screening CCCCc1nn2c(=O)cc(COC(=O)c3ccc(NC(=O)C(CC)CC)cc3)nc2s1 returned DT40 TDP1 no CPT -14.3%, TGFb inhibitor -28.1%, DT40 TDP1 CPT -16.9% and HepG2 tox -9.9%.
O=[n+]1c2c(n([O-])c3ccccc31)CCCC2 was read as IL1B secr inh 32.6, ASM inhibitor 1.5%, DT40 TDP1 no CPT -8.4%, TGFb inhibitor 3.3%, DT40 TDP1 CPT -27.3% and HepG2 tox 0.0%.
Screening COc1ccc(CCn2c(=N)c(C(=O)NCC3CCCO3)cc3c(=O)n4ccccc4nc32)cc1OC (stereo not given) returned IL1B secr inh inconclusive, ASM inhibitor 34.1%, DT40 TDP1 no CPT 2.91µM*, TGFb inhibitor -5.3%, DT40 TDP1 CPT 7.31µM* and HepG2 tox -19.0%.
For CCOc1ccc(N2CC(c3nc4ccccc4n3CCOc3ccc(CC)cc3)CC2=O)cc1 (stereo not given) the results were DT40 TDP1 no CPT inconclusive, TGFb inhibitor inconclusive, DT40 TDP1 CPT inconclusive and HepG2 tox -6.1%.
O=[N+]([O-])c1cccc2c1ccc1ncccc12 was read as IL1B secr inh -8.4, ASM inhibitor -3.9%, DT40 TDP1 no CPT -17.9%, TGFb inhibitor 3.1%, DT40 TDP1 CPT -2.3% and HepG2 tox -2.3%.
For Cc1cccc(/C=N/NC(=O)c2cccc(NC(=O)c3ccccc3)c2)n1 the results were IL1B secr inh 31.7, ASM inhibitor -1.1%, DT40 TDP1 no CPT -13.0%, TGFb inhibitor 1.2%, DT40 TDP1 CPT -1.2% and HepG2 tox -0.8%.
Screening CC(O)CNc1nc2c(c(=O)n(Cc3ccc(Br)cc3)c(=O)n2C)n1C (stereo not given) returned IL1B secr inh -3.5, ASM inhibitor -7.1%, DT40 TDP1 no CPT inconclusive, TGFb inhibitor 1.0%, DT40 TDP1 CPT 3.9% and HepG2 tox -42.1%.
`COc1ccccc1CN(C)C(=O)CSc1nnc(C2CC2)n1C1CC1` gave IL1B secr inh 16.2, ASM inhibitor 10.3%, DT40 TDP1 no CPT 16.4µM*, TGFb inhibitor 10.7%, DT40 TDP1 CPT inconclusive and HepG2 tox 0.0%.

Assay outcomes (PubChem)
